Activity calls are given as the source filed them.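 Rule for the calls, unless noted: active = inhibition at or above 50% at 10 µM; inactive = inhibition below 50%.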
Assays:
[1] = inhibitors of TNFa-induced NFkB p65 translocation, primary screen, imaging, HUVEC, MLSMR starter and 10KST1 sets (AID 438;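 active = inhibition above 20% together with a positive visual image hit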;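 note: compound added about 3h40 before a 20 min TNFalpha stimulation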;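 for inhibition: signal is the nuclear over cytoplasmic p65 intensity ratio per well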); conditions: HUVEC TNFa-induced p65 nuclear translocation; cell count: measured here: nuclei count (cytotoxicity indicator), at 2.08 µM; inhibition: at 2 µM, stronger effect = higher value, 0% TNFa-plus-vehicle, 100% no-TNFa wells
[2] = inhibitors of mutant huntingtin aggregation, primary screen, imaging, exon1htt(103Q)mCFP cells, high-content imaging (AID 483;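 active = visual image review flags a hit and inhibition of aggregation exceeds 20%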;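 note: compound exposure lasted 3 days before fixation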;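 for nuclei count: percent of the per-plate median nuclei count of sample wells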); conditions: exon1htt(103Q)mCFP cell line, aggregate imaging, at 2 µM; inhibition of aggregation: stronger effect = higher value; nuclei count: measured here: cell count, toxicity
[3] = inhibitors of E-selectin induction by TNFa, primary screen, imaging, HUVEC, immunofluorescence, MLSMR starter and 10KST1 sets (AID 487;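 active = visually confirmed hit in the image check and inhibition above 20%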;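 for inhibition: signal is fraction of cell area covered by stained E-selectin grains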;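 for nuclei count: 100% = median nuclei count of all wells on the same plate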); conditions: HUVEC TNFalpha-induced E-selectin immunofluorescence imaging, at 2 µM; inhibition: stronger effect = higher value; nuclei count: measured here: cell number, toxicity
[4] = biological target: Voltage-gated potassium channel subunit beta-2 (Rattus norvegicus) (UniProt P62483); test: KvBeta enzyme negative modulators, primary screen, biochemical, NADPH fluorescence (AID 622;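 active = fluorescence slope higher than the sample average by over 3 SD, cut at about -0.22 in these data, passing the limit was not always enough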;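 note: slope of raw intensity against log time taken from 70 to 1610 s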); conditions: recombinant KvBeta, 4-cyanobenzaldehyde reduction, at 10 µM, stronger effect = higher value
Chain of Voltage-gated potassium channel subunit beta-2 (Rattus norvegicus) (P62483 whole entry, looked up): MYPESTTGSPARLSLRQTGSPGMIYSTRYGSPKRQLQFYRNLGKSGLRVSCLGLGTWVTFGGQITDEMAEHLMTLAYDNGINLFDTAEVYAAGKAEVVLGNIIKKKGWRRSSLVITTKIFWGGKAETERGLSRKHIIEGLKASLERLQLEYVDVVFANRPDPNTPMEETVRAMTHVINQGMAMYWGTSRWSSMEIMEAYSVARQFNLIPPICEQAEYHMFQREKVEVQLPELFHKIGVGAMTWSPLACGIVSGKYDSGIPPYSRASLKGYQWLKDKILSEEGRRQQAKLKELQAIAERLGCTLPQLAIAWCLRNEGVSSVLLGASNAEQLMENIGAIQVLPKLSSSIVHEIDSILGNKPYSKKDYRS

[5] = biological target: Voltage-gated potassium channel subunit beta-2 (Rattus norvegicus) (UniProt P62483); test: KvBeta positive modulators, primary screen, biochemical, NADPH fluorescence (AID 623;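 active = NADPH fluorescence slope more negative than the mean of all samples by about 3 SD, 99.7% confidence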;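 note: fluorescence intensity change per second fitted from 20 to 320 s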); conditions: Recombinant KvBeta, NADPH fluorescence decrease slope, 10 min; at 10 µM; stronger effect = lower value
[6] = biological target: Alpha-2C adrenergic receptor (Homo sapiens) (UniProt P18825); test: modulators of alpha2C/GIRK thallium flux, primary screen, cell-based, HEK293 alpha2C/GIRK1/2 (AID 624;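 active = fluorescence slope after compound addition differing from the mean of all screened samples at 99.7% confidence, in either direction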;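 note: slope of fluorescence ratio to pre-addition baseline per second over 15 to 24 s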); conditions: thallium flux BTC fluorescence, at 10 µM, actives lie on both sides
Chain of Alpha-2C adrenergic receptor (Homo sapiens) (P18825 whole entry, looked up): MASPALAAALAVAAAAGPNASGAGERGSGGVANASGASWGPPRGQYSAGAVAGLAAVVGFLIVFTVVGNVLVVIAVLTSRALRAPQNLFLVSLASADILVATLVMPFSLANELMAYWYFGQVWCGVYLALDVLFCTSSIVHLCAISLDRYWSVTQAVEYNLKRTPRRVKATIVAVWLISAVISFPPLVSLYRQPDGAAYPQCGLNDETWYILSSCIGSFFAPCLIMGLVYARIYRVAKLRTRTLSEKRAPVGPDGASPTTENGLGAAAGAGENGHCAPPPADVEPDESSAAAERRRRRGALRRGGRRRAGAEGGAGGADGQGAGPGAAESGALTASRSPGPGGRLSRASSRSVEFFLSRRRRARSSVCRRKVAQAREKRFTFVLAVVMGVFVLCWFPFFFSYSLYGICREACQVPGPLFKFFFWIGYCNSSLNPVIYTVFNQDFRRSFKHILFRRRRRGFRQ

[7] = inhibitors of Sendai virus-induced IRF3 signaling, primary screen, TLR/RLR signaling modifier project, cell-based, Sendai virus stimulus, luciferase, 10K MLSCN set (AID 602276); conditions: HEK293 RL24 IRF3 luciferase reporter, at 10 µM, stronger effect = higher value;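 note: firefly luciferase from ISG56 promoter only with Renilla not read in this screen; 0% = Sendai virus plus DMSO and 100% = medium plus DMSO without virus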
[8] = inhibitors of poly I:C-induced TLR3 signaling, primary screen, cell-based, poly I:C stimulus, luciferase, 10K MLSCN set (AID 602277;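 active = inhibition of the reporter signal at or above 50%; inactive = inhibition below 50%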); conditions: HEK293-TLR3 RL24 IRF3 luciferase reporter, at 10 µM, stronger effect = higher value

SMILES | cell count [1] | inhibition [1] | inhibition of aggregation [2] | nuclei count [2] | inhibition [3] | nuclei count [3] | fluorescence slope [4] | NADPH fluorescence slope [5] | slope [6] | inhibition [7] | inhibition [8]
CN(C1CCCCC1)S(=O)(=O)c1ccc(S(=O)(=O)N2CCCC2)cc1 | 737 | -10.5% (inactive) | -9.6% (inactive) | 100% | -78.3% (inactive) | 126% | -0.432 (inactive) | -2.1e-05 (inactive) | 0.00521 (inactive) | 16.1% (inactive) | 21.2% (inactive)
O=C(Nc1cccc(Cl)c1)N1CCN(c2ncccn2)CC1 | 334 | 2% (inactive) | 21% (inactive) | 94.1% | 19.1% (inactive) | 84.8% | -0.53 (inactive) | 4.6e-05 (inactive) | 0.00446 (inactive) | -23.1% (inactive) | -47% (inactive)
CCN(CC)CCCNC1CCS(=O)(=O)C1 (configuration not stated) | 730 | -7.4% (inactive) | 10.5% (inactive) | 126% | -19.7% (inactive) | 118% | -0.502 (inactive) | -6.6e-05 (inactive) | 0.00536 (inactive) | 2.02% (inactive) | 13.2% (inactive)
CCOc1ccccc1-n1c(SCC(=O)NCc2ccco2)nnc1-c1ccncc1 | 376 | 8.9% (inactive) | 6% (inactive) | 93% | 6% (inactive) | 85.8% | -0.405 (inactive) | 3.6e-05 (inactive) | 0.00499 (inactive) | 7.96% (inactive) | 21.5% (inactive)
COc1ccccc1-c1cc2nc(C)c(CCC(=O)NCc3ccco3)c(C)n2n1 | 688 | -7.7% (inactive) | -15.4% (inactive) | 115% | -41.8% (inactive) | 111% | -0.587 (inactive) | -4.5e-05 (inactive) | 0.00963 (inactive) | 18.9% (inactive) | 16.6% (inactive)
CCn1ncc(C2=NOC(C(=O)Nc3ccc4c(c3)OCO4)C2)c1C (configuration not stated) | 640 | -0.3% (inactive) | 0.2% (inactive) | 99.9% | -156% (inactive) | 112% | -0.5 (inactive) | -0.000277 (inactive) | 0.00345 (inactive) | -17.8% (inactive) | -34% (inactive)
CCOC(=O)c1c(N)nn(C(=O)C(C)C)c1-c1ccccc1 | 690 | -2.1% (inactive) | -5.4% (inactive) | 112% | 4.3% (inactive) | 109% | -0.529 (inactive) | -1.3e-05 (inactive) | 0.00581 (inactive) | -23.8% (inactive) | -5.01% (inactive)

Source: PubChem BioAssay
